Results filed as inconclusive are left out. Where a call stands in place of a potency, no number is given. Calls of active or inactive are those of the source. Calls come from the whole dose curve; as a rule, active = well fitted cell-killing curve with a large enough effect in the repeat runs; inconclusive = weak or mixed curves, or effect the other way; inactive = no such curve, though single readings can be large or run the other way.
Assay: qHTS assay to identify small molecule agonists of the estrogen receptor alpha (ER-alpha) signaling pathway in the presence of an antagonist - cell viability counter screen (AID 1259386);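 note: cells exposed to compounds for 22 h at 37 °C before the viability read; nearly all actives have a fitted effect of over 30% in size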
Conditions: VM7Luc4E2 viability, CellTiter-Fluor fluorescence, 22 h; series mostly up to 92.4 µM
Description: National Center for Advancing Translational Sciences [NCATS]
NIH Chemical Genomics Center [NCGC]
U.S. Environmental Protection Agency [EPA]
National Institutes of Environmental Health Sciences [NIEHS]
National Toxicology Program [NTP]
U.S. Food and Drug Administration [FDA]
Estrogen receptor (ER), a member of nuclear hormone receptor plays an important role in development, metabolic homeostasis and reproduction. Two subtypes of ER, ER-alpha and ER-beta, have similar expression patterns with some uniqueness in both types. Endocrine disrupting chemicals (EDCs) and their interactions with steroid hormone receptors like ER causes disruption of normal endocrine function. Therefore, it is important to understand the effect of environmental chemicals in ER signaling pathway. For identifying ER agonists, VM7Luc4E2 cell line has been used in the current assay.
VM7Luc4E2 cell line (provided by Denison MS, University of California) endogenously expresses full-length ER-alpha and is stably transfected with a plasmid containing four estrogen responsive elements (ERE) upstream of a luciferase reporter gene. This current screening for measuring luciferase reporter gene activity using VM7Luc4E2 cells against Tox21 10K library collection is a confirmation study on agonist mode screening in presence of ER-antagonist (ICI-182,780) at 10.0nM final concentration. The cytotoxicity of the compounds was tested in parallel by measuring the cell viability using CellTiter-Fluor assay system (Promega, Madison, WI) in the same wells.
Tox21 Assay Protocol Summary:
VM7Luc4E2 cells were cultured in phenol red free assay medium containing 10% charcoal stripped FBS for 5 days prior to the assay. The cells were dispensed at 4,000 cells in 4uL of assay medium per well into white wall/solid-bottom 1536-well plates (Corning Life Sciences, Corning, NY) using a Multidrop Combi (Thermo Fisher Scientific Inc., Waltham, MA) dispenser. After the assay plates were incubated at 37C and 5% CO2 for 24hr, 1uL of 10.0nM (final concentration) ICI-182,780 or assay buffer was added using two separate tips of Flying Reagent Dispenser (FRD, Aurora Discovery, San Diego, CA). Then 23nL of compounds dissolved in DMSO at 15 concentrations and positive controls or DMSO only was transferred to the assay plates by a Pintool station (Wako, San Diego, CA). The assay plates were incubated at 37C and 5% CO2 for 22hr. After 21hr incubation at 37C, 1uL/well CellTiter-Fluor reagent (Promega Corporation, Madison, WI) was added to each well using FRD and after 1hr incubation at 37C and 5% CO2, the fluorescence signal was measured on ViewLux plate reader (PerkinElmer, Shelton, CT).

Compound	Potency	activity change, negative = cytotoxicity
Fc1ccc(C2(Cn3cncn3)OC2c2ccccc2Cl)cc1 (stereo not given)	inactive	
CN1C(=S)CN=C(c2ccccc2)c2cc(Cl)ccc21	inactive	
CN(C)CCc1ccc(O)cc1	inactive	
CCSC(=O)N(CC)C1CCCCC1	inactive	
O=[N+]([O-])c1ccc2c3c(cccc13)CC2	inactive	
ClCCCN1CCN(c2cccc(Cl)c2)CC1	inactive	
N#Cc1ccncc1	inactive	
Cc1ncc2n1-c1ccc(Cl)cc1C(c1ccccc1F)=NC2	inactive	
CSc1nc(N=[N+]=[N-])nc(NC(C)C)n1	inactive	
O=C(N[C@H]1CN2CCC1CC2)c1cc2ccoc2cn1	inactive	
CCCCOC(=O)c1ccccc1C(=O)O	inactive	
CCOC(=O)C(c1c(O)c2ccccc2oc1=O)c1c(O)c2ccccc2oc1=O	inactive	
CC1CCC(=O)O1 (stereo not given)	inactive	
O=C1OC(c2ccc(O)c(S(=O)(=O)O)c2)(c2ccc(O)c(S(=O)(=O)O)c2)c2c(Br)c(Br)c(Br)c(Br)c21	inactive	
ClCC(Cl)Cl	inactive	
CC(C)[N+](=O)[O-]	inactive	
Nc1ccccc1Cl	inactive	
COC(=O)c1ccccc1S(=O)(=O)NC(=O)Nc1nc(C)cc(C)n1	inactive	
COc1cc(C[C@@H](C)N)c(OC)cc1C	inactive	
COc1cc(OC)nc(NC(=O)NS(=O)(=O)c2ncccc2C(=O)N(C)C)n1	inactive	

Compound	Potency	activity change, negative = cytotoxicity
c1coc(-c2nc3ccccc3[nH]2)c1	inactive	
CC(C)CC(N(C)C)C1(c2ccc(Cl)cc2)CCC1 (stereo not given)	inactive	
NC1=NC(=O)C(c2ccccc2)O1 (stereo not given)	inactive	
CNC(=O)Oc1ccccc1C1OCCO1	inactive	
CCNc1nc(NC(C)C)nc(OC)n1	inactive	
COC(=O)COc1ccc(Cl)cc1Cl	inactive	
CC(C)COP(=O)(OCC(C)C)OCC(C)C	inactive	
CCCCOC(=O)c1ccccc1N	inactive	
COP(=S)(OC)Oc1ccc(S(N)(=O)=O)cc1	inactive	
CNCC(=O)c1ccc(O)c(O)c1	inactive	
c1cc[c]([Hg][c]2ccccc2)cc1	inactive	
O=NN1CCN(N=O)CC1	inactive	
C[C@]1(O)CC[C@H]2[C@@H]3CCC4=CC(=O)CC[C@]4(C)[C@@]3(F)[C@@H](O)C[C@@]21C	inactive	
CC(N)=S	inactive	
O=[N+]([O-])c1cccc2cccnc12	inactive	
CCCCP(CCCC)CCCC	inactive	
N#CCBr	inactive	
COC(=O)C(c1ccccc1)C1CCCCN1 (stereo not given)	inactive	
CCCSP(=O)(OCC)Oc1ccc(Br)cc1Cl (stereo not given)	inactive	
CC1=C(C(=O)O)N2C(=O)[C@@H](N)[C@H]2SC1		2.04% [at 19 µM] (inactive)
